Sampled rows, rich in hits. Any-hit rate of the full collection: about 10%.
GLS inhibitor: qHTS for Inhibitors of Glutaminase (GLS); Glutaminase kidney isoform, mitochondrial (Homo sapiens), O94925; GLS enzymatic activity, qHTS titration; Potency, µM (series often up to 45.5 µM), for the others: top-dose activity change, negative = inhibition, hits mostly inhibitors; actives 0.21% (n = 410,000); AID 624170, 2012; note: % is set by controls: 0 for no effect and ±100 for the full control effect
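Human kidney-isoform GLS in 45 mM KH2PO4 pH 8.2, 0.02% Tween-20, with compound, started with 1mM L-Glutamine (added stock). Glutamate oxidase/HRP/Amplex red coupled fluorescence read at start and after 30 min at RT.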
BAZ2B block: qHTS Assay for Inhibitors of BAZ2B | Bromodomain adjacent to zinc finger domain protein 2B (Homo sapiens), Q9UIF8 | AlphaScreen BAZ2B-H3K14Ac peptide displacement | Potency, µM (titrated, usually from 114 µM), inactives show at the highest dose activity change, negative = inhibition, hits mostly inhibitors | actives 4.4% (n = 360,000); note: % is set by controls: 0 for no effect and ±100 for the full control effect; nearly all actives have a fitted effect of over 60% in size
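BAZ2B (50 nM) with biotin-H3(5-23)K14Ac peptide (50 nM) in PBS pH 7.4, 0.01% Tween-20, preformed 30 min, then compound 30 min at room temperature; top concentration 110uM. AlphaScreen streptavidin donor/nickel chelate acceptor beads (10 ug/mL final), 20 min dark, signal read.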
G9a inh: qHTS Assay for Inhibitors of Histone Lysine Methyltransferase G9a; Histone-lysine N-methyltransferase EHMT2 (Homo sapiens), Q96KQ7; G9a H3K9 monomethylation, AlphaScreen, 2 h; Potency, µM (doses to about 102 µM), inactives show at the highest dose activity, negative = inhibition, most hits filed as inhibitors; actives 8.8% (n = 350,000); AID 504332, 2011; note: % is set by controls: 0 for no effect and ±100 for the full control effect; nearly all actives have a fitted effect of over 75% in size
Target sequence (Q96KQ7 913-1193 limits assumed): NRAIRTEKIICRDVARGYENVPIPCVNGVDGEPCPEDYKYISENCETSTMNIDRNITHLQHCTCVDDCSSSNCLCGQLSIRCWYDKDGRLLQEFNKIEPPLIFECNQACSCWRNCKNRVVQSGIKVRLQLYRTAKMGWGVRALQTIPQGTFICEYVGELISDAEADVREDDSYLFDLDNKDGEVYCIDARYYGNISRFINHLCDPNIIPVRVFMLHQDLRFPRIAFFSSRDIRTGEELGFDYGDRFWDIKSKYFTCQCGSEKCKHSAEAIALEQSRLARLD
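AlphaScreen detection with an anti-monomethyl H3K9 antibody quantified product after a 2 h room-temperature reaction containing 500 nM biotinylated H3K9 peptide, 20 µM SAM and 20 nM enzyme, which had been preincubated 15 min with compound.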
JMJD2A Tudor inh: qHTS Assay for Inhibitors of JMJD2A-Tudor Domain; Lysine-specific demethylase 4A (Homo sapiens), O75164; AlphaScreen JMJD2A-Tudor / H3K4me3 peptide binding; Potency, µM (doses to about 114 µM), for the others: at the highest dose activity change, negative = inhibition, usual class: inhibitors; actives 4.4% (n = 390,000); note: % is set by controls: 0 for no effect and ±100 for the full control effect; nearly all actives have a fitted effect of over 50% in size
HP1b binding inh: HTS for Inhibitors of HP1-beta Chromodomain Interactions with Methylated Histone Tails. AID 540317, 2011. Potency, µM (titrated, usually from 114 µM), without a hit: at the top dose activity change, negative = inhibition, most hits filed as inhibitors. Chromobox protein homolog 1 (Homo sapiens), P83916. AlphaScreen HP1-beta / biotin-H3K9me3 peptide binding. actives 0.56% (n = 390,000); note: nearly all actives have a fitted effect of over 70% in size
Target sequence (P83916 whole entry, looked up): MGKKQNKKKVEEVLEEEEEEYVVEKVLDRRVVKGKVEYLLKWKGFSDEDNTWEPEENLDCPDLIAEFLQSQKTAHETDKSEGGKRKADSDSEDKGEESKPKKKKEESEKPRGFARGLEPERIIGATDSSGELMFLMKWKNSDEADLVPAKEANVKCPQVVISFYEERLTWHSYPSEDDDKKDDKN
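Compound inhibition of the preformed complex between 50 nM HP1-beta and 50 nM biotinylated H3K9me3 peptide was read by AlphaScreen. Buffer was PBS pH 7.4 with 0.01% Tween-20. Incubations ran 30 min at room temperature, with 10 ug/mL donor/acceptor beads.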
Active calls of the source: *; ? = inconclusive; · = not tested or not shown; [ ] = dose if it differs, or a comment. Calls come from the whole dose curve; as a rule, active = well fitted curve in the direction sought with a large enough effect; inconclusive = small, poorly fitted or top-dose-only effect, or another doubt; inactive = no such curve, though single readings can be large; an effect the other way counts as inactive or inconclusive. Potency is the fitted concentration of half-maximal effect.

SMILES | GLS inhibitor | BAZ2B block | G9a inh | JMJD2A Tudor inh | HP1b binding inh
O=C(NC1CCCC1)c1cc(-c2ccc(F)cc2)on1 | 0% | 4% | -9%[59 µM] | -9% | 4%
CCC(=O)Oc1ccc2c(C)cc(=O)oc2c1C | 2% | -1% | 15%[12.7 µM] | 8% | 59%
CCCSc1nc2c([nH]1)c(=O)n(C)c(=S)n2C | 19% | · | · | -19% | 27%
N#Cc1ccccc1S(=O)(=O)N1CCN(CC(O)c2ccccc2)CC1 (stereo unspecified) | 28% | 50µM* | 16µM* | 2.2µM* | 45µM*
COC(=O)C1=C(O)/C(=C\c2ccc(CNC(=O)C(=O)Nc3ccc(C)cc3)o2)N=C1C | -7% | 32µM* | 32µM* | ? | 24%
CCOc1ccc(Nc2ccc(N3C(=O)CCC3=O)cc2[N+](=O)[O-])cc1 | 0% | ? | -32% | -11% | -11%
COc1cccc(C(=O)NCCS(=O)(=O)N2CCc3ccccc3C2)c1 | 4% | 6% | -40% | -15% | 16%
N#Cc1nc(-c2ccc(COc3ccc(Cl)cc3)o2)oc1N1CCN(c2ccccc2)CC1 | 1% | -8% | -8%[59 µM] | -17% | 11%
O=C(CCNC(=O)c1ccco1)Nc1cccc(C(F)(F)F)c1 | -3% | 7% | 4% | -6% | 18%
Cc1cc(/C=N/NC(=O)c2ccncc2)c(C)n1-c1ccccc1 | -15% | ? | ? | -27% | 2%
COCCCNc1nc2c(c(=O)[nH]c(=O)n2C)n1CC(O)COc1ccc(Cl)cc1 (stereo unspecified) | -1% | 0% | -8%[59 µM] | -11% | 19%
CC(=O)N1N=C(c2c(-c3ccccc3)c3cc(Br)ccc3[nH]c2=O)CC1c1ccco1 (stereo unspecified) | 0% | -19% | 50µM* | -28% | 40%
CCc1ccccc1N(C)S(=O)(=O)c1ccc2[nH]cc(C(=O)O)c(=O)c2c1 | -17% | ? | 45µM* | -18% | 31%
O=C(CCN1CCCC1)Nc1ccc(Br)cc1 | 14% | 12% | 20µM* | -18% | 44%
O=C(CSc1ccccn1)N1CCN(c2ccccc2)CC1 | 26% | 8% | ? | -16% | 3%
CC1=C(C(=O)OCc2ccccc2)C(c2ccc(C(C)(C)C)cc2)NC(=O)N1CCCCCC(=O)O (stereo unspecified) | -6% | 50µM* | 45µM* | -28% | -8%
O=C1[C@H](Cc2ccccc2)NCCCC[C@H](c2ccc(Cl)cc2)N1Cc1ccccc1 | 5% | · | · | -16% | 11%
Brc1ccc(-c2nn3c(-c4ccccn4)nnc3s2)o1 | -17% | 18µM* | 20µM* | 14µM* | 34%
O=C1CCC/C=C\C[C@@H](CC(=O)N(CCO)Cc2ccccc2)C(=O)N2CCC[C@H]2CO1 | 1% | · | · | -2% | 43%
CCOC(=O)/C=C1\SCC(=O)N1CC(=O)NC(C)c1ccc(F)cc1 (stereo unspecified) | 1% | 2% | 9%[59 µM] | -12% | 19%
COc1ccc(-c2nnc(NC(=O)C3=COCCO3)o2)cc1 | 4% | 28µM* | -24%[59 µM] | -10% | 16%
Cc1cccnc1NC(=S)Nc1ccc(Br)cc1Cl | -16% | 50µM* | ? | ? | ?
O=[N+]([O-])c1cc([N+](=O)[O-])c2nonc2c1Nc1ccccc1O | 27% | -21% | ? | -18% | 22%
CCOC(=O)c1c(C)c(C(=O)N2CCN(C(=O)c3ccco3)CC2)c(C)n1C | 8% | -36% | -49%[59 µM] | -14% | 2%
COc1ccccc1N1CCN(/N=C\c2ccccc2)CC1 | 20% | ? | -13%[0.501 µM] | -34% | -11%
SMILES | GLS inhibitor | BAZ2B block | G9a inh | JMJD2A Tudor inh | HP1b binding inh
COc1ccc2[nH]c(=O)c(-c3noc(-c4ccccc4)n3)cc2c1 | -22% | 50µM* | ? | ? | 43%
Cc1cccc(C(=O)Nc2ccc(N3CC=C(c4ccccc4C)CC3)c(C(=O)O)c2)c1 | -28% | 45µM* | ? | ? | -7%
CSc1nnc(-c2ccccc2)o1 | 7% | · | 21%[59 µM] | 2% | 23%
CCCCCCCCCCCCCCCC(=O)OCC(COC(=O)CCCCCCCCCCCCCCC)OC(=O)CCCCCCCCCCCCCCC | 1% | · | -22%[12.7 µM] | · | ·
Cn1c(N)c(C(=O)COC(=O)COc2cccc(Br)c2)c(=O)n(C)c1=O | -9% | · | · | 6% | 55%
Cc1ccc(S(=O)(=O)NC(=O)c2ccc(-c3ccc(-c4ccccc4)cc3)o2)c(C)c1 | · | ? | 40µM* | · | ·
CC(=O)C1=C(C)NC(SCC(=O)c2ccccc2)=C(C#N)C1c1ccco1 (stereo unspecified) | · | 12% | ? | · | ·
CC(=O)Nc1ccc(S(=O)(=O)N2CCC(N3CCCCC3)CC2)cc1 | 0% | -5% | -3% | -7% | 32%[57 µM]
CC(C(=O)Nc1ccc2c(c1)OCCO2)N(c1ccccc1)S(C)(=O)=O (stereo unspecified) | -5% | -13% | 5% | -12% | 67%
Cc1ccc(S(=O)(=O)N2CCN(C(=O)CSc3nc4ccccc4o3)C2)cc1 | -1% | 6% | -2%[2.33 µM] | -8%[11.4 µM] | -2%
CCC(CC)c1nnc(NC(=O)c2cc(-c3ccccc3)nc3ccccc23)s1 | -3% | 10% | 45µM* | -9% | 37%
CC1CCCN(C2(O)C(=O)Nc3ccc(Br)cc32)C1 (stereo unspecified) | 0% | 0% | -37% | -11% | 47%
O=C(O)c1cc2cc(Cl)cc(Cl)c2oc1=O | -2% | ? | 56µM* | 24%[11.4 µM] | -6%
CCN(CC)CCNC(=O)c1ccc(NC(=O)c2cc(-c3ccco3)nc3ccccc23)cc1 | -2% | 32µM* | 32µM* | ? | -9%
COc1cc(CNc2ccc3c(c2)OCCO3)ccc1OCC(N)=O | 30% | -16% | 1% | ? | 7%
Cc1ccc2[nH]c(=O)c(C(c3nnnn3CC3CCCO3)N3CCCc4ccccc43)cc2c1 (stereo unspecified) | 6% | ? | 50µM* | ? | -12%
CC(C)NC(=O)C1COc2ccccc2O1 (stereo unspecified) | 0% | -21% | ? | -8% | 33%
COc1cc(CN(C)Cc2ccccc2)cc(OC)c1O | 15% | 2% | 8.9µM* | -16% | 26%
COc1ccc2c(CC(=O)OCC(=O)Nc3ccc4c(c3)OCO4)coc2c1 | -3% | ? | ? | 20µM* | ?

Compound activity: PubChem BioAssay, National Center for Advancing Translational Sciences (NCATS)
